Data taken from PubChem BioAssay AID1159580 (chemical genetic matrix, 2015).
“And” between values parts separate entries of the source, which are not always exact repeats. Equal entries are not always repeated. Screen size: about 5,500 compounds; about 2,000 (36%) were called active. Another 18% or so got no clear call; they are omitted. No stated cut-off is given here; in the data, active means normalized growth mostly below about 0.91 (no sharp cut-off); inconclusive means no clear call, values can overlap the other calls; inactive means mostly above about 0.92. The list shows a part of the results.

Assay: chemical genetic growth profiling, strain panel (AID 1159580);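 further: tested at 20 µM; growth read once vehicle control cultures reached saturation at 30 °C; 1 = growth at the plate median or of vehicle wells; lower values mean less growth of the strain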
Conditions: S. cerevisiae deletion strains, growth OD

Measured: normalized growth

CCCCCCC(C)OC(=O)COc1ccc(Cl)cc1Cl (configuration not stated)
inactive: locus YAL013W, strain DEP1, active compounds read low 0.981 | locus YAL021C, strain ccr4, active compounds read low 0.991 | locus YAL026C, strain drs2, active compounds read low 0.993 | locus YAL030W, strain snc1, active compounds read low 0.99 | locus YBL061C, strain skt5, active compounds read low 0.996 | locus YBR009C, strain hhf1, active compounds read low 0.985 | locus YBR021W, strain FUR4, active compounds read low 1 | locus YBR023C, strain chs3, active compounds read low 0.99 | locus YBR171W, strain sec66, active compounds read low 0.99 | locus YBR229C, strain ROT2, active compounds read low 0.996 | locus YBR231C, strain swc5, active compounds read low 0.984 | locus YBR279W, strain paf1, active compounds read low 0.994 | locus YCL011C, strain gbp2, active compounds read low 0.987 | locus YCL016C, strain dcc1, active compounds read low 0.988 | locus YCL029C, strain bik1, active compounds read low 1 | locus YCL061C, strain MRC1, active compounds read low 0.993 | locus YCL069W, strain vba3, active compounds read low 0.992 | locus YCR088W, strain abp1, active compounds read low 0.996 | locus YDL005C, strain med2, active compounds read low 0.996 | locus YDL035C, strain GPR1, active compounds read low 0.955 | locus YDL040C, strain nat1, active compounds read low 0.985 | locus YDL074C, strain BRE1, active compounds read low 0.968 | locus YDL101C, strain DUN1, active compounds read low 0.985 | locus YDL134C, strain PPH21, active compounds read low 1 | locus YDL185W, strain tfp1, active compounds read low 1.01 | locus YDL192W, strain arf1, active compounds read low 1 | locus YDR001C, strain nth1, active compounds read low 0.99 | locus YDR069C, strain doa4, active compounds read low 0.97 | locus YDR101C, strain arx1, active compounds read low 0.996 | locus YDR137W, strain rgp1, active compounds read low 0.987 | locus YDR150W, strain NUM1, active compounds read low 1.01 | locus YDR159W, strain sac3, active compounds read low 0.992 | locus YDR162C, strain NBP2, active compounds read low 0.939 | locus YDR195W, strain ref2 0.957 | locus YDR297W, strain sur2, active compounds read low 0.988 | locus YDR318W, strain mcm21, active compounds read low 1 | locus YDR334W, strain swr1, active compounds read low 0.988 | locus YDR335W, strain msn5, active compounds read low 0.994 | locus YDR388W, active compounds read low 1 | locus YDR392W, strain spt3, active compounds read low 0.997 | locus YDR502C, strain sam2, active compounds read low 1 | locus YEL003W, strain gim4, active compounds read low 0.988 | locus YEL037C, strain rad23, active compounds read low 0.995 | locus YEL061C, strain CIN8 (second series), active compounds read low 0.988 | locus YEL061C, strain CIN8, active compounds read low 0.986 | locus YER015W, strain faa2, active compounds read low 0.991 | locus YER016W, strain bim1, active compounds read low 0.99 | locus YER110C, active compounds read low 1 | locus YER111C, strain swi4, active compounds read low 1 | locus YER155C, strain BEM2 (second series), active compounds read low 0.989 | locus YER155C, strain BEM2, active compounds read low 0.976 | locus YER167W, strain BCK2, active compounds read low 0.986 | locus YFR010W, strain ubp6, active compounds read low 0.992 | locus YGL078C, strain dbp3, active compounds read low 0.996 | locus YGL086W, strain mad1, active compounds read low 0.997 | locus YGL167C, strain pmr1, active compounds read low 0.993 | locus YGL173C, strain kem1, active compounds read low 0.989 | locus YGL227W, strain vid30, active compounds read low 0.979 | locus YGL240W, strain doc1, active compounds read low 1 | locus YGL248W, strain PDE1, active compounds read low 0.991 | locus YGL253W, strain hxk2, active compounds read low 0.987 | locus YGR078C, strain PAC10, active compounds read low 0.988 | locus YGR135W, strain pre9, active compounds read low 1.01 | locus YGR229C, strain SMI1, active compounds read low 0.891 | locus YGR252W, strain gcn5, active compounds read low 1 | locus YHR013C, strain ard1, active compounds read low 0.988 | locus YHR027C, strain rpn1, active compounds read low 0.996 | locus YHR030C, strain SLT2, active compounds read low 0.974 and 1.03 | locus YHR079C, strain IRE1 (second series), active compounds read low 0.997 | locus YHR079C, strain IRE1, active compounds read low 1.02 | locus YHR094C, strain hxt1, active compounds read low 0.998 | locus YHR129C, strain ARP1, active compounds read low 0.977 | locus YHR142W, strain chs7, active compounds read low 0.988 | locus YHR200W, strain rpn10, active compounds read low 0.993 | locus YIL066C, strain RNR3, active compounds read low 0.963 | locus YIL073C, strain SPO22, active compounds read low 0.957 | locus YIL125W, strain kgd1, active compounds read low 0.996 | locus YIR030C, strain dcg1, active compounds read low 0.996 | locus YJL092W, strain hpr5, active compounds read low 0.994 | locus YJL095W, strain BCK1 (second series), active compounds read low 0.983 | locus YJL095W, strain BCK1, active compounds read low 0.94 and 1.03 | locus YJL115W, strain asf1, active compounds read low 0.989 | locus YJL129C, strain trk1, active compounds read low 0.953 | locus YJL134W, strain LCB3, active compounds read low 0.98 | locus YJL154C, strain vps35, active compounds read low 0.994 | locus YJL164C, strain tpk1, active compounds read low 0.969 | locus YJL166W, strain qcr8, active compounds read low 0.989 | locus YJL168C, strain set2, active compounds read low 1 | locus YJL187C, strain SWE1 (second series), active compounds read low 0.998 | locus YJL187C, strain SWE1, active compounds read low 0.992 | locus YJR043C, strain POL32, active compounds read low 0.969 | locus YJR066W, strain TOR1, active compounds read low 0.949
